Shown are actives, neighbours in structure and some others; about 0.66% of the full set was active somewhere.
mHtt clearance – mutant huntingtin protein clearance. HeLa Exon1htt(103Q)mCFP, aggregate imaging; zero = plate's median compound well. inhibition, % at 1.5 µM. 0.42% of 47,000 active;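 active = inhibition of aggregate fluorescence above about 70%, also judged a hit by eye on the cell image, limit read from the data, passing the limit was not always enough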;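 also: cells exposed to compound for three days before fixation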
SKBR3 24h inh – SK-BR-3 proliferation inhibitors | SK-BR-3 viability, CellTiter-Glo ATP luminescence, 24 h; hits give low values | viability, % at 10 µM | 0.47% of 41,000 active;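 active = viability at or below the median of all test compounds minus 3 SD, in both replicates if run twice, cut at about 45% in these data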
Of the large screens only hits and unclear results are named; the others gave an inactive call.

CCOc1ccc(S(=O)(=O)n2nnc3ccccc32)cc1C	mHtt clearance 74.5
CCCn1c2ccccc2c2nnc(SC(CC)C(=O)Nc3cc(C)on3)nc21 (centres undefined)	none (no result: SKBR3 24h inh)
CSc1ccc(S(=O)(=O)Nc2ccc(F)cc2)cc1	none
COc1ccccc1NC(=O)C1=C(C)NC(=O)NC1c1cccc(OC)c1OC (centres undefined)	none
CCCS(=O)(=O)N1CCN(Cc2ccc(OCc3ccccc3)c(OC)c2)CC1	none (no result: mHtt clearance)
Cn1c2ccccc2c2nnc(SC3CCOC3=O)nc21 (centres undefined)	none (no result: mHtt clearance)
COc1ccc(C2=CC(c3ccc(Cl)cc3)n3cnnc3N2)cc1OC (centres undefined)	SKBR3 24h inh 40.2 (no result: mHtt clearance)
CCC(=O)Nc1ccc(C(=O)n2nc(C)cc2C)cc1	none (no result: mHtt clearance)
Cc1c(N=Cc2ccc(-c3ccc(Cl)cc3)o2)c(=O)n(-c2ccccc2)n1C	none (no result: mHtt clearance)
O=S(=O)(c1ccc2c(c1)C(=NO)c1cc(S(=O)(=O)N3CCCCC3)ccc1-2)N1CCCCC1	SKBR3 24h inh 3.5 (no result: mHtt clearance)
CC(=O)OCn1nnc2ccccc2c1=O	none
CC(C)N(C(=O)CSc1nnc(NC(=O)C2CCC2)s1)C(C)C	SKBR3 24h inh 42.3
O=C(NC1CCCC1)C1C2C=CC(C2)C1C(=O)N1CCOCC1 (centres undefined)	mHtt clearance 77.5
C/C(=N\NC(=O)CSCc1ccccc1Cl)c1cccc(NC(=O)c2ccccc2)c1	none (no result: SKBR3 24h inh)
CCOC(=O)CNC(=O)c1ccc2c(c1)OCCO2	none (no result: mHtt clearance)
Cc1nc(N(C)C)ncc1C(=O)O	none (no result: SKBR3 24h inh)
Cc1cccc(NC(=O)CC2NC3CCCCC3NC2=O)c1 (centres undefined)	none
CCn1c2ccccc2c2cc(NC(=O)CSc3nnc(-c4ccc(OC)c(OC)c4)n3N)ccc21	none (no result: SKBR3 24h inh)
CCOc1ccc(Cl)cc1S(=O)(=O)n1nnc2ccccc21	none (no result: mHtt clearance)
CC1(C)NC(=O)N(CC(O)CN2C(=O)NC(C)(C)C2=O)C1=O	SKBR3 24h inh 42.9
O=S(=O)(c1ccc(S(=O)(=O)N2CCCC2)cc1)N1CCCCCC1	none
COc1ccc(CN2CCN(C)CC2)cc1OCc1ccccc1	mHtt clearance 74.1 (no result: SKBR3 24h inh)
COC(=O)c1cccc(S(=O)(=O)N2CCC(C)CC2)c1	mHtt clearance 71.4
C=CCn1c(SCC(C)=O)nnc1-c1cc(-c2ccccc2)sc1N	none (no result: SKBR3 24h inh)
O=C(c1ccccc1-c1nc2ccccc2[nH]1)N1CCOCC1	none (no result: mHtt clearance)
Cc1cc(C)n(C(=O)c2ccc(NC(=O)CC(C)C)cc2)n1	mHtt clearance 90.3
CCn1c2ccccc2c2cc(NC(=O)CSc3nnc(-c4ccccc4OC)n3N)ccc21	mHtt clearance 75.7
Cc1cccc(NC(=O)CC(C)(C)C)c1	none
CCOc1ccc(S(=O)(=O)n2cnc3cc(C)c(C)cc32)cc1	none
O=C(O)c1ccc2c3c(ncnc13)-c1ccccc1C2=O	SKBR3 24h inh 43.8 (no result: mHtt clearance)
COc1ccc(N(CC(=O)O)S(=O)(=O)c2cccnc2)cc1	mHtt clearance 71.2
CC(C)CCn1c(N2CCN(Cc3ccccc3)CC2)nc2c1c(=O)[nH]c(=O)n2C	none
CC(C)(C)c1ccccc1NC(=O)c1cccnc1	none
Cc1c(CCC#N)c(N2CCCCC2)n2c(nc3ccccc32)c1C#N	none (no result: mHtt clearance)
O=C(O)C1C2C=CC(C2)C1C(=O)N1CCOCC1 (centres undefined)	none (no result: mHtt clearance)
COc1ccccc1-c1cc(C(F)(F)F)nc(S(=O)(=O)CCCC(=O)N2CCCCC2C)n1 (centres undefined)	SKBR3 24h inh 37.7
Clc1cccc(-c2nnc(-c3ccccc3)o2)c1	SKBR3 24h inh 18.3
O=C(Nc1nc(=O)c2ccccc2s1)c1ccc(F)cc1	none (no result: SKBR3 24h inh)
CCOc1cc(/C=C(/C#N)c2ccc(F)cc2)ccc1OCc1ccc(C(=O)O)o1	none (no result: mHtt clearance)
Clc1ccc(C(c2nnnn2C2CCCC2)N2CCSCC2)cc1 (centres undefined)	none
Cc1c(CCC#N)c(N2CCN(C3CCCCC3)CC2)n2c(nc3ccccc32)c1C#N	SKBR3 24h inh 6.0 (no result: mHtt clearance)
c1ccc(-c2nnc(-c3ccncc3)o2)cc1	none (no result: SKBR3 24h inh)
Cc1cccc(NC(=O)Cc2noc3ccccc23)c1	mHtt clearance 84.0 (no result: SKBR3 24h inh)
CC(C)(C)c1cc(NC(=O)c2cccnc2)no1	mHtt clearance 78.2
CC1(C)NC(=O)N(CC(O)CN2CCOCC2)C1=O (centres undefined)	none
O=C(Cc1ccccc1)NCC1CCCO1 (centres undefined)	none (no result: SKBR3 24h inh)
CCC(=NC(CC)CO)C1=C(O)CC(C)(C)CC1=O (centres undefined)	none
Cc1[nH]c2ccccc2c(=O)c1CN1CCCCC1	none (no result: mHtt clearance)
O=C(CSc1nnc(-c2cccs2)n1-c1ccccc1)NCc1ccc2c(c1)OCO2	mHtt clearance 72.6
O=C(NCc1nc2ccccc2[nH]1)c1ccco1	none (no result: mHtt clearance)
COc1ccc(S(=O)(=O)N(CC(=O)O)c2ccccc2)cc1	none
CC1CCN(S(=O)(=O)c2cccc(C(=O)O)c2)CC1	none (no result: SKBR3 24h inh)
O=C1c2ccccc2-c2ncnc3cccc1c23	none
CCOc1ccc(S(=O)(=O)NCc2ccc(F)cc2)c2cccnc12	none
CN(C)CCCNc1oc(-c2cccc(Cl)c2)nc1C#N	none (no result: mHtt clearance)
O=C(CSc1nnc(NC(=O)C2CCC2)s1)Nc1ccc(N2CCOCC2)cc1	none (no result: SKBR3 24h inh)
COc1ccc(NS(=O)(=O)c2ccc(SC)cc2)cc1	mHtt clearance 86.2
CCc1ccccc1-n1c(-c2ccncc2)n[nH]c1=S	none (no result: mHtt clearance)
COc1ccccc1C(=O)C1Nc2ccccc2-c2nnc(SC)nc2O1 (centres undefined)	none (no result: SKBR3 24h inh)
CCCc1nc2c(nnn2Cc2ccccc2)c(=O)[nH]1	none
CCOc1ccccc1NC(=O)C1=C(C)NC(=O)NC1c1cccc(OC)c1OC (centres undefined)	SKBR3 24h inh 23.3
O=C(CSc1nnc(-c2cccs2)n1Cc1ccccc1)NCc1ccc2c(c1)OCO2	none (no result: SKBR3 24h inh)
O=C(N/C(=C/c1ccc(Br)cc1)c1nc2ccccc2[nH]1)c1ccco1	mHtt clearance 80.0 (no result: SKBR3 24h inh)
O=S(=O)(NCC(O)COCc1ccco1)c1cccs1 (centres undefined)	none (no result: mHtt clearance)
O=C(Nc1nnc(/N=C/c2ccco2)s1)c1ccc(F)cc1	mHtt clearance 70.6
COc1ccc(-c2noc(C3CCCN(C(=O)c4cccs4)C3)n2)cc1 (centres undefined)	none
CC(OCC(O)CN(C)CCOc1ccccc1)c1ccc(Cl)cc1 (centres undefined)	none (no result: SKBR3 24h inh)
COc1ccccc1-c1cc(C(F)(F)F)nc(S(=O)(=O)CCCC(=O)NC(C)C)n1	none (no result: mHtt clearance)
COc1ccc(C2C=C(c3ccc(Cl)cc3)Nc3nc(NC(C)=O)nn32)cc1 (centres undefined)	none
Cc1ccc(-c2ccc(/C=N/c3ncn[nH]3)o2)cc1Cl	SKBR3 24h inh 34.9
Cc1cc2ncn(S(=O)(=O)c3ccc(S(=O)(=O)N4CCCCCC4)cc3)c2cc1C	mHtt clearance 71.4 (no result: SKBR3 24h inh)

Source: PubChem
